From PubChem BioAssay (EPA / NIEHS)
Values joined by “and” are separate entries in the source; they are usually repeats but may differ in a detail not shown here. Identical values can stand only once. Results filed as inconclusive are left out. Some compounds were tested as several samples or in several runs, with calls that do not always agree. Active and inactive are the calls of the source. How the source made its calls, unless noted: active means hit-call score of the fitted dose curve at least 0.9, where 1 is the maximum; inactive means score below 0.9.

Experiments:
[1] = biological target: Estrogen receptor (Homo sapiens) (UniProt P03372); test: CCTE_Deisenroth_AIME_384WELL_LUC_Shift: CCTE's 384-well Estrogen Receptor Transactivation Assay with AIME metabolic competence data shift (ERTA luciferase; difference in metabolism positive and negative), Deisenroth Lab (AID 2284041);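 further: shift is response with S9 minus without S9 so positive means metabolism raised ER signal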
How it was run: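 Chemicals (0.002–200 uM, 10 points) pre-incubated 2 h with alginate-encapsulated induced male Sprague Dawley rat liver S9 or S9-free, then medium applied 24 h to VM7Luc4E2 cells; luciferase. Endpoint is per-concentration difference, S9-positive minus negative.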

[2] = CCTE_Shafer_MEA_dev_burst_rate: CCTE's Neural Network Formation Assay for Burst Rate, Shafer Lab (AID 2284042);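 on AC50: potency for loss of burst rate below DMSO control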
How it was run: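 Rat primary cortical cultures on PEI/laminin MEA; compound from plating, re-dosed at DIV 5, 9 media change. Single-electrode bursts/recording length, well mean of active electrodes; AUC over DIV 5–12 recordings; loss-of-signal vs DMSO.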

[3] = CCTE_Shafer_MEA_dev_bursting_electrodes_number: CCTE's Neural Network Formation Assay for Number of Bursting Electrodes, Shafer Lab (AID 2284043; active means hit-call score of the fitted dose curve at least 0.9, where 1 is the maximum;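 on AC50: potency is for loss of bursting electrodes relative to DMSO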)
How it was run: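 Primary rat cortical neurons plated on 16-electrode MEA wells, exposed from day 0 with compound renewed at DIV 5 and 9. Electrodes bursting ≥1 burst per 2 min counted on days 5, 7, 9 and 12; trapezoidal AUC across days, fitted for loss versus DMSO.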

[4] = CCTE_Shafer_MEA_dev_per_burst_interspike_interval: CCTE's Neural Network Formation Assay for Burst Interspike Interval, Shafer Lab (AID 2284044);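 further: mean spike spacing inside bursts as AUC over recordings on days 5 7 9 12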;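 on AC50: potency for a decrease of within-burst interspike interval below DMSO level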
How it was run: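 Spontaneous activity of maturing rat cortical networks is recorded on DIV 5, 7, 9 and 12 under chronic compound exposure beginning at plating. Endpoint: burst interspike interval well-mean, collapsed into trapezoidal AUC and fitted in the negative direction relative to DMSO.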

[5] = CCTE_Shafer_MEA_dev_burst_duration_mean: CCTE's Neural Network Formation Assay for Mean Burst Duration, Shafer Lab (AID 2284045);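 on AC50: curve fitted for loss meaning shorter burst duration than DMSO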
How it was run: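 Primary rat cortical neurons on 48-well 16-electrode MEA plates, exposed from day 0 with renewal at DIV 5 and 9; spontaneous activity recorded on days 5, 7, 9, 12. Well-mean burst duration across bursting electrodes, collapsed as trapezoidal AUC; DMSO baseline.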

[6] = CCTE_Shafer_MEA_dev_interburst_interval_mean: CCTE's Neural Network Formation Assay for Mean Interburst Interval, Shafer Lab (AID 2284046);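 further: well-mean interburst interval of bursting electrodes as AUC over four recording days; curve fitted for decrease in interburst interval relative to DMSO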
How it was run: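 Rat cortical neurons, 1.5 x 10^5 cells/well, 48-well MEA; compound from day 0 through DIV 12, media and treatment renewed DIV 5/9. Recordings DIV 5, 7, 9, 12; well-mean interburst interval → trapezoidal AUC, loss direction vs DMSO.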

[7] = CCTE_Shafer_MEA_dev_network_spike_number: CCTE's Neural Network Formation Assay for Number of Network Spikes, Shafer Lab (AID 2284048);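 on AC50: fit as a loss of signal meaning fewer network spikes than DMSO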
How it was run: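 Primary rat cortical neurons on PEI/laminin 48-well MEA plates, dosed from plating day 0 for 12 days, renewed at DIV 5 and 9. Network spike counts recorded DIV 5, 7, 9, 12, collapsed as trapezoidal AUC; DMSO baseline.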

[8] = CCTE_Shafer_MEA_dev_spike_duration_mean: CCTE's Neural Network Formation Assay for Mean Spike Duration, Shafer Lab (AID 2284051);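 further: mean network spike duration pooled as area under curve over DIV 5 to 12 recordings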;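 on AC50: potency for a decrease in mean network spike duration versus DMSO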
How it was run: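 Rat cortical primary cultures, 48-well MEA (16 electrodes/well); compound from plating, renewed DIV 5, 9. Network spike duration (AxIS adaptive detector) recorded DIV 5/7/9/12, combined as trapezoidal AUC; loss direction vs DMSO.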

[9] = CCTE_Shafer_MEA_dev_network_spike_duration_std: CCTE's Neural Network Formation Assay for Standard Deviation of Network Spike Duration, Shafer Lab (AID 2284052);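 further: area under curve of spike duration SD across recording days 5 to 12; hits are decreases in network spike duration SD versus DMSO vehicle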
How it was run: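 Rat cortical cultures, 1.5 x 10^5 cells/well, exposed continuously from plating to DIV 12 with media/compound renewal at DIV 5, 9. Spontaneous activity recorded DIV 5/7/9/12, AxIS adaptive spike detector; AUC across days; negative direction vs DMSO.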

[10] = CCTE_Shafer_MEA_dev_per_network_spike_spike_number_mean: CCTE's Neural Network Formation Assay for Mean Number of Spikes in a Network Spike, Shafer Lab (AID 2284053);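 on AC50: fitted as decrease in spikes per network spike relative to DMSO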
How it was run: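 Rat cortical primary cultures on 48-well MEA; compound from day 0, re-dosed with full media change DIV 5, 9. Recorded DIV 5, 7, 9, 12; spikes in 0.05 s window at network-spike peak ÷ total network spikes; AUC; loss vs DMSO.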

[11] = CCTE_Shafer_MEA_dev_LDH: CCTE's Lactate Dehydrogenase Assay for Cytotoxicity in the Neural Network Formation Assay, Shafer Lab (AID 2284068; active means hit-call score of the fitted dose curve at least 0.9, where 1 is the maximum;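 further: exposure for twelve days from plating with re-dosing on DIV 5 and 9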)
How it was run: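 Rat cortical primary neurons, MEA culture; dosing day 0–12, full medium plus compound exchange DIV 5, 9. Read-out: LDH enzyme activity, spectrophotometric. DMSO = negative control/baseline; signal loss → cytotoxicity.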

[12] = CCTE_Shafer_MEA_acute_AB: CCTE's Alamar Blue Assay for Cytotoxicity in the Neural Acute Assay, Shafer Lab (AID 2284069; active means hit-call score of the fitted dose curve at least 0.9, where 1 is the maximum;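 further: active compounds lower the viability signal compared with DMSO wells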)
How it was run: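 Read-out: resazurin fluorescence (ex 544, em 590 nm) after CTB reagent at 1:6 dilution in fresh media. Cells: primary rat cortical neuron networks, DIV 13 or 15, chemically exposed on MEA plates; DMSO as negative control/baseline.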

[13] = CCTE_Shafer_MEA_dev_AB: CCTE's Alamar Blue Assay for Cytotoxicity in the Neural Network Formation Assay, Shafer Lab (AID 2284083; active means hit-call score of the fitted dose curve at least 0.9, where 1 is the maximum;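 further: resazurin reduction fluorescence as viability of cultured neurons; twelve days of exposure from plating with re-dosing on DIV 5 and 9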)
How it was run: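 Rat cortical primary cultures, 1.5 x 10^5 cells/well on MEA; continuous compound exposure over 12 days of network development, re-dosed with full medium change DIV 5 and 9. Alamar Blue fluorescence; loss of signal = cytotoxicity vs DMSO baseline.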

[14] = CCTE_Shafer_MEA_dev_mutual_information_norm: CCTE's Neural Network Formation Assay for Mutual Information Normalization, Shafer Lab (AID 2284091);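 on AC50: mutual information between electrodes summarised as area under curve across four recording days; potency is for a decrease in mutual information relative to DMSO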
How it was run: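 Primary rat cortical neurons on PEI-coated 48-well MEA plates, 1.5 x 10^5 cells/well, exposed from day 0 through day 12 with re-dosing at DIV 5 and 9. Mutual information between electrodes recorded days 5, 7, 9, 12; trapezoidal AUC, loss-of-signal fit versus DMSO.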

[15] = CCTE_Shafer_MEA_dev_correlation_coefficient_mean: CCTE's Neural Network Formation Assay for Mean Correlation Coefficient, Shafer Lab (AID 2284093);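 on AC50: well mean pairwise spike train correlation integrated as AUC over recording days 5 to 12; potency fitted for loss of correlation relative to DMSO vehicle wells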
How it was run: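 Rat cortical cultures, 1.5 x 10^5 cells/well, dosed from day 0 for 12 days. Spontaneous spikes recorded DIV 5/7/9/12; electrode-pair correlation coefficients averaged, AUC taken. Fit in loss direction vs DMSO.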

[16] = tested on: DIO2 (gene 1734); test: CCTE_GLTED_hDIO2: CCTE's human Deiodinase 2 (DIO2) Inhibition Assay, Great Lakes Toxicology and Ecology Division (GLTED) Lab (AID 2284050; active means hit-call score of the fitted dose curve at least 0.9, where 1 is the maximum)
How it was run: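 In this cell-free test, chemicals are exposed to human deiodinase type 2 for 3 hours. Released iodide is determined spectrophotometrically via the Sandell-Kolthoff method, and signal loss relative to DMSO is fitted.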

[17] = tested on: DIO3 (gene 1735); test: CCTE_GLTED_hDIO3: CCTE's human Deiodinase 3 (DIO3) Inhibition Assay, Great Lakes Toxicology and Ecology Division (GLTED) Lab (AID 2284055; active means hit-call score of the fitted dose curve at least 0.9, where 1 is the maximum;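 further: potency is for inhibition seen as loss of released iodide signal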)
How it was run: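 Enzyme activity is tracked as iodide release from substrate by recombinant human DIO3 over 3 h with chemical present. A second Sandell-Kolthoff step converts iodide to an absorbance signal, fitted relative to DMSO.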

[18] = CCTE_Shafer_MEA_dev_network_spike_peak: CCTE's Neural Network Formation Assay for Mean Number of Electrodes in Network Spike, Shafer Lab (AID 2284049);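 further: fitted for loss of signal meaning fewer electrodes in network spikes than DMSO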
How it was run: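 Network-spike peak electrode count from recordings on days 5, 7, 9 and 12 was combined as trapezoidal area under the curve. Rat cortical cultures were treated continuously from plating, with compound renewed at each feed (DIV 5, 9); fits versus DMSO.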

Measured: AC50

Chain of Estrogen receptor (Homo sapiens) (P03372 whole entry, looked up): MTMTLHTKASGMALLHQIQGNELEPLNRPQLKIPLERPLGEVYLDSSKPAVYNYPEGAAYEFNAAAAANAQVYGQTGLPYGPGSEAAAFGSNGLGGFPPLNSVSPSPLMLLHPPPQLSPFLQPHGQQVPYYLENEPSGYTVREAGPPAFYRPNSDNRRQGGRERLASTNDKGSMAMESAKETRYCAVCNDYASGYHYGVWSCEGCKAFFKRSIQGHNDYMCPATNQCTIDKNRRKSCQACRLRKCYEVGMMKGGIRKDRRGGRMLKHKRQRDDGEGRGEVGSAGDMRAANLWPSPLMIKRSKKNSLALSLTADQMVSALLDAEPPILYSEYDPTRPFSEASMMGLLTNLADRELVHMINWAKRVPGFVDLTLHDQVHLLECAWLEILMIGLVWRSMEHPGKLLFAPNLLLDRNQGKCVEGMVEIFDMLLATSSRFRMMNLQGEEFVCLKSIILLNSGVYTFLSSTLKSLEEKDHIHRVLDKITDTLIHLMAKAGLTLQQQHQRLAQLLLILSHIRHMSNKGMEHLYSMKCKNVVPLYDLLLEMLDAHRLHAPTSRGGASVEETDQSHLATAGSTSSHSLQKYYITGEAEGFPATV

Cc1c(F)c(F)c(COC(=O)C2C(/C=C(\Cl)C(F)(F)F)C2(C)C)c(F)c1F (stereo not given)
active: [2] 716 nM | [3] 2.72 µM | [7] 311 nM | [8] 2.15 µM | [9] 893 nM | [10] 1.98 µM | [11] 18 µM | [13] 17.4 µM | [14] 302 nM | [15] 610 nM
inactive: [1] | [4] | [5] | [6] | [12]

Oc1ccccc1-c1ccccc1
active: [16] 38200 nM | [17] 89400 nM
inactive: [1]

COC(=O)N(OC)c1ccccc1COc1ccn(-c2ccc(Cl)cc2)n1
inactive: [1] | [2] | [5] | [7] | [9] | [12]
active: [2] 91.4 nM | [3] 123 nM and 13 nM | [4] 269 nM and 50 nM | [5] 129 nM | [6] 264 nM and 13.7 nM | [7] 66.9 nM | [18] 72.5 nM and 15.9 nM | [8] 88.7 nM and 9.7 nM | [9] 78.8 nM | [10] 82.2 nM and 11 nM | [11] 54.7 nM and 5.99 nM | [13] 120 nM and 25.3 nM | [14] 57.3 nM and 9.62 nM | [15] 161 nM and 10.2 nM

CC(C)(C)c1ccc(CSc2cnn(C(C)(C)C)c(=O)c2Cl)cc1
active: [2] 4.9 nM | [3] 0.00281 µM | [4] 4.98 nM | [5] 1.67 nM | [6] 3 nM | [7] 2.16 nM | [18] 2.2 nM | [8] 0.00163 µM | [9] 0.239 nM | [10] 0.00169 µM | [11] 0.00284 µM | [13] 0.0115 µM | [14] 1.53 nM | [15] 1.77 nM
inactive: [1]

CCCCC(CC)COC(=O)c1ccccc1C(=O)OCC(CC)CCCC (stereo not given)
active: [2] 2.98 µM and 6.34 µM | [3] 7.91 µM and 6.07 µM | [4] 9060 nM | [5] 3180 nM | [6] 12600 nM | [7] 2.32 µM and 12.8 µM | [18] 15 µM and 423 nM and 8.09 µM | [8] 9.35 µM and 4.75 µM | [9] 3050 nM | [10] 6.42 µM and 4.63 µM | [11] 11.3 µM | [13] 12.4 µM | [14] 1.59 µM and 2.77 µM | [15] 5.5 µM and 7.56 µM
inactive: [2] | [3] | [4] | [5] | [6] | [7] | [8] | [9] | [10] | [11] | [13] | [14] | [15]
